In PubChem BioAssay AID493030 (The Scripps Research Institute Molecular Screening Center, 2011):
In all, about 2,300 compounds went through this assay and about 1,500 (65%) were called active.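 How the source made its calls: active means mean inhibition over three repeats above a set limit taken from the earlier primary screen (cut at about 30% in these data); inactive means the rest.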 So high a share suggests a set chosen from earlier hits. The full list was thinned out, with actives kept by preference.

Target: Platelet-activating factor acetylhydrolase 2, cytoplasmic (Homo sapiens) (UniProt Q99487)
Test: inhibition of cytoplasmic PAF acetylhydrolase 2 – biochemical, fluorescence polarization, human, confirmation (AID 493030);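 further: inhibitor blocks binding of rhodamine activity probe so polarization falls; 0% = enzyme with DMSO and 100% = wells lacking PAFAH2 protein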
Conditions: recombinant PAFAH2, FP-rhodamine activity probe, at 3.39 µM, hits give high values

SMILES | inhibition
Cc1cccc(N2C(=O)NC(=O)/C(=C\c3cnn(-c4ccccc4)c3)C2=O)c1 | 35.3% (active)
O=C(COC(=O)c1ccccc1)Nc1ccc(Cl)cc1C(=O)c1ccccc1 | 39.7% (active)
COc1cccc(N2C(=O)NC(=O)/C(=C\c3cn(C)c4ccccc34)C2=O)c1 | 36.5% (active)
